Measurements reported in PubChem BioAssay (NCATS).
Records with an inconclusive call do not appear. Activity calls are given as the source filed them. Calls come from the whole dose curve; as a rule, active = well fitted inhibition curve with a large enough effect; inconclusive = small, poorly fitted or top-dose-only effect; inactive = flat fitted curve, though single readings scatter.

What was measured:
[1] = qHTS profiling for inhibitors of Plasmodium falciparum proliferation (AID 504749);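 for activity, negative = inhibition: 0% = DMSO vehicle and full inhibition = artemisinin control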; for all read-outs here: nearly all actives have a fitted effect of over 60% in size; conditions: P. falciparum in erythrocytes, SYBR Green DNA, 72 h; for activity, negative = inhibition: at 28.7 µM (top of the series)
Procedure, shortened: (§1)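 Each compound contacts P. falciparum-infected red blood cells for 72 h at 37 C; lysis buffer (Tris, EDTA, saponin, Triton X, SYBR Green I) is added and fluorescence measured next morning; values normalized to controls.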

7G8 = experiment: as above; conditions: P. falciparum in erythrocytes, SYBR Green DNA, 72 h; series mostly up to 28.7 µM
Procedure, shortened: as §1

AS120 = experiment: as above; conditions: P. falciparum in erythrocytes, SYBR Green DNA, 72 h; series mostly up to 28.7 µM
Procedure, shortened: as §1

ATS189 = experiment: as above; conditions: P. falciparum in erythrocytes, SYBR Green DNA, 72 h; series mostly up to 28.7 µM
Procedure, shortened: as §1

CP201 = experiment: as above; conditions: P. falciparum in erythrocytes, SYBR Green DNA, 72 h; series mostly up to 28.7 µM
Procedure, shortened: as §1

CP211 = experiment: as above; conditions: P. falciparum in erythrocytes, SYBR Green DNA, 72 h; series mostly up to 28.7 µM
Procedure, shortened: as §1

CP215 = experiment: as above; conditions: P. falciparum in erythrocytes, SYBR Green DNA, 72 h; series mostly up to 28.7 µM
Procedure, shortened: as §1

CP217 = experiment: as above; conditions: P. falciparum in erythrocytes, SYBR Green DNA, 72 h; series mostly up to 28.7 µM
Procedure, shortened: as §1

CP238 = experiment: as above; conditions: P. falciparum in erythrocytes, SYBR Green DNA, 72 h; series mostly up to 28.7 µM
Procedure, shortened: as §1

3D7 = experiment: as above; conditions: P. falciparum in erythrocytes, SYBR Green DNA, 72 h; series mostly up to 28.7 µM
Procedure, shortened: as §1

AA1029 = experiment: as above; conditions: P. falciparum in erythrocytes, SYBR Green DNA, 72 h; series mostly up to 28.7 µM
Procedure, shortened: as §1

ATS95 = experiment: as above; conditions: P. falciparum in erythrocytes, SYBR Green DNA, 72 h; series mostly up to 28.7 µM
Procedure, shortened: as §1

C2A = experiment: as above; conditions: P. falciparum in erythrocytes, SYBR Green DNA, 72 h; series mostly up to 28.7 µM
Procedure, shortened: as §1

CP185 = experiment: as above; conditions: P. falciparum in erythrocytes, SYBR Green DNA, 72 h; series mostly up to 28.7 µM
Procedure, shortened: as §1

CP191 = experiment: as above; conditions: P. falciparum in erythrocytes, SYBR Green DNA, 72 h; series mostly up to 28.7 µM
Procedure, shortened: as §1

CP192 = experiment: as above; conditions: P. falciparum in erythrocytes, SYBR Green DNA, 72 h; series mostly up to 28.7 µM
Procedure, shortened: as §1

CP194 = experiment: as above; conditions: P. falciparum in erythrocytes, SYBR Green DNA, 72 h; series mostly up to 28.7 µM
Procedure, shortened: as §1

CP237 = experiment: as above; conditions: P. falciparum in erythrocytes, SYBR Green DNA, 72 h; series mostly up to 28.7 µM
Procedure, shortened: as §1

CP247 = experiment: as above; conditions: P. falciparum in erythrocytes, SYBR Green DNA, 72 h; series mostly up to 28.7 µM
Procedure, shortened: as §1

CP203 = experiment: as above; conditions: P. falciparum in erythrocytes, SYBR Green DNA, 72 h; series mostly up to 28.7 µM
Procedure, shortened: as §1
Potency is the fitted concentration of half-maximal effect.

O=c1n(CC2CO2)c(=O)n(CC2CO2)c(=O)n1CC1CO1 (configuration not stated)
inactive: activity, negative = inhibition ([1]; parasite line B) -29.5% | Potency (AS120) | Potency (ATS189) | Potency (CP201) | Potency (CP211) | Potency (CP215) | Potency (CP217) | Potency (CP238)
active: Potency (7G8) 12.6 µM

CCCCCCCCCCCCCCCCCC[N+](C)(C)CCC[Si](OC)(OC)OC
inactive: activity, negative = inhibition ([1]; parasite line A) 12.9% | Potency (3D7) | Potency (7G8) | Potency (AA1029) | Potency (AS120) | Potency (ATS189) | Potency (ATS95) | Potency (C2A) | Potency (CP185) | Potency (CP191) | Potency (CP192) | Potency (CP194) | Potency (CP201) | Potency (CP211) | Potency (CP215) | Potency (CP217) | Potency (CP237) | Potency (CP238) | Potency (CP247)

Nc1ccc(N=Nc2ccccc2)c(N)n1
inactive: Potency (3D7) | Potency (7G8) | Potency (AA1029) | Potency (AS120) | Potency (ATS189) | Potency (ATS95) | Potency (CP185) | Potency (CP192) | Potency (CP194) | Potency (CP201) | Potency (CP203) | Potency (CP211) | Potency (CP217) | Potency (CP237) | Potency (CP238) | Potency (CP247)
active: Potency ([1]; parasite line A) 10 µM

CC(CN(C)C)CN1c2ccccc2Sc2ccc(C(F)(F)F)cc21 (configuration not stated)
active: Potency ([1]; parasite line A) 11.2 µM | Potency (7G8) 10 µM | Potency (AS120) 11.2 µM | Potency (CP191) 8.91 µM
inactive: Potency (3D7) | Potency (CP192)

OC1OC[C@@H](O)[C@H](O)[C@@H]1O (some centres not stated)
inactive: activity, negative = inhibition ([1]; parasite line A) -2.48% | Potency (3D7) | Potency (7G8) | Potency (AA1029) | Potency (AS120) | Potency (ATS189) | Potency (ATS95) | Potency (C2A) | Potency (CP185) | Potency (CP191) | Potency (CP192) | Potency (CP194) | Potency (CP201) | Potency (CP203) | Potency (CP211) | Potency (CP215) | Potency (CP217) | Potency (CP237) | Potency (CP238) | Potency (CP247)

CCN(CC)CCC(=O)N1c2ccccc2Sc2ccc(Cl)cc21
active: Potency (7G8) 8.91 µM
inactive: Potency (ATS189) | Potency (CP192) | Potency (CP201)

CC(=O)Oc1cccc2c1C(=O)c1c(OC(C)=O)cc(C(=O)O)cc1C2=O
inactive: activity, negative = inhibition ([1]; parasite line B) -5.47% | Potency (3D7) | Potency (7G8) | Potency (AA1029) | Potency (AS120) | Potency (ATS189) | Potency (ATS95) | Potency (C2A) | Potency (CP185) | Potency (CP191) | Potency (CP192) | Potency (CP194) | Potency (CP201) | Potency (CP203) | Potency (CP215) | Potency (CP217) | Potency (CP237) | Potency (CP238) | Potency (CP247)

COc1ccc2nc(NC(=O)Nc3ccccc3)sc2c1
inactive: activity, negative = inhibition ([1]; parasite line B) 5.72% | Potency (AA1029) | Potency (ATS189) | Potency (ATS95) | Potency (C2A) | Potency (CP185) | Potency (CP191) | Potency (CP192) | Potency (CP194) | Potency (CP201) | Potency (CP217) | Potency (CP237) | Potency (CP238)
active: Potency (7G8) 10 µM

CC(C)CCCCCCc1ccc(O)cc1
active: Potency (7G8) 8.91 µM
inactive: activity, negative = inhibition ([1]; parasite line B) -29% | Potency (3D7) | Potency (AA1029) | Potency (C2A) | Potency (CP185) | Potency (CP191) | Potency (CP192) | Potency (CP194) | Potency (CP201) | Potency (CP203) | Potency (CP211) | Potency (CP215) | Potency (CP217) | Potency (CP237) | Potency (CP238)

CC(=O)Nc1c(I)c(C(=O)O)c(I)c(N(C)C(C)=O)c1I
inactive: activity, negative = inhibition ([1]; parasite line B) -11.8% | Potency (3D7) | Potency (7G8) | Potency (AA1029) | Potency (ATS189) | Potency (ATS95) | Potency (C2A) | Potency (CP185) | Potency (CP191) | Potency (CP192) | Potency (CP194) | Potency (CP201) | Potency (CP203) | Potency (CP211) | Potency (CP215) | Potency (CP217) | Potency (CP237) | Potency (CP238) | Potency (CP247)

O=C1c2ccccc2CN2C(=O)c3ccccc3CN12
inactive: Potency (3D7) | Potency (7G8) | Potency (AA1029) | Potency (AS120) | Potency (ATS189) | Potency (ATS95) | Potency (C2A) | Potency (CP185) | Potency (CP191) | Potency (CP192) | Potency (CP194) | Potency (CP201) | Potency (CP203) | Potency (CP211) | Potency (CP215) | Potency (CP217) | Potency (CP237) | Potency (CP238) | Potency (CP247)
